Screening results as filed in PubChem.
Rows were chosen to be rich in hits. Some 8.9% of all compounds tested hit in one or more screens of this group.
Htt clearance = compounds clearing mutant huntingtin protein. AID 853. inhibition, % at 1.5 µM. actives 0.42% (n = 47,000). HeLa Exon1htt(103Q)mCFP, aggregate imaging; zero = plate's median compound well;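 active means inhibition of aggregate fluorescence above about 70%, also judged a hit by eye on the cell image, limit read from the data, passing the limit was not always enough; inconclusive means no rule stated for this call; inactive means not judged a hit on image review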;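 further: cells exposed to compound for three days before fixation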
M1 antagonist = M1 muscarinic receptor (rat) antagonism. AID 628. B-score at 10 µM. actives 3.4% (n = 64,000). P08482. CHO-M1 cells, Fluo-4 calcium, ACh EC80 antagonist mode; hits give low values;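 active means calcium fluorescence response, raw or row-and-column corrected B-score, differing from the plate sample mean either way at a set confidence level, mostly lower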
D1 mod = allosterically modulates the human D1 dopamine receptor; P21728; HEK293 D1, CRE-luciferase, dopamine EC30 potentiation; actives deviate in either direction; B-score at 10 µM; actives 5.9% (n = 58,000);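 active means luminescence count or its row- and column-corrected plate score outside the 99.7% band of the plate's sample wells, on either side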
WNV protease inh = WNV NS2B-NS3 proteinase inhibition; P06935; WNV NS2B-NS3 protease, fluorogenic substrate Ex360/Em465; hits give low values; z-score (test concentration not listed); actives 0.18% (n = 65,000); in the data active means z-score below about -3
Target sequence (P06935 1371-1501 limits assumed): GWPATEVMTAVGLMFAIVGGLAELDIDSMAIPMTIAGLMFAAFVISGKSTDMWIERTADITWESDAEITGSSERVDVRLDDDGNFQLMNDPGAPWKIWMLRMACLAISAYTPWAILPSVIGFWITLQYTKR
Target sequence (P06935 1502-1679 limits assumed): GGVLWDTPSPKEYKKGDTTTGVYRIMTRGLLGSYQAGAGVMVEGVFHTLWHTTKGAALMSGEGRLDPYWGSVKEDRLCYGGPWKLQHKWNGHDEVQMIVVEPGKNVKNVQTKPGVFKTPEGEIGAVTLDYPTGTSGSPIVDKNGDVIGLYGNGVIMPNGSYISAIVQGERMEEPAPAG
M1 ag = activates the M1 muscarinic receptor; CHO-M1 cells, Fluo-4 calcium fluorescence, agonist mode; hits give high values; B-score at 10 µM; actives 3% (n = 64,000);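 active means fluorescence rise, raw or as B-score row- and column-corrected plate score, outside the 99.7% band of its plate's samples, either direction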
M1 ag confirm = confirmation of rat M1 muscarinic receptor agonists; shares compounds with M1 ag; CHO-M1 cells, Fluo-4 calcium fluorescence, agonist mode; actives lie on both sides; fluorescence change (max-min) at 10 µM; actives 19% (n = 1,700);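 active means fluorescence change differs from the solvent-only DMSO control mean at a set confidence level in both duplicate runs; inconclusive means differs from solvent-only control mean in just one of two runs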;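 further: an EC20 dose of acetylcholine follows compound addition during the same imaging run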
M4 agonist ctr = activates rat M4 receptor in counter-screen for M1 agonists; shares compounds with M1 ag; fluorescence change (max-min) at 10 µM; actives 9% (n = 1,700); CHO M4/Gqi5 cells, Fluo-4 calcium fluorescence, agonist mode; actives lie on both sides;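 active means fluorescence change differing from the plate's solvent-only control wells at 99.7% confidence in both duplicates, whether higher or lower; inconclusive means differs from solvent controls in only one of two duplicates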
Numbers stand for hits; – = inactive; ? = inconclusive; · = no result given.

SMILES	Htt clearance	M1 antagonist	D1 mod	WNV protease inh	M1 ag	M1 ag confirm	M4 agonist ctr
CCc1c(C)nc(Nc2nc(C)c3cc(OC)ccc3n2)[nH]c1=O	–	–	–	–	4.1	–	–
Cc1cc(-c2cccs2)n[nH]1	·	–	–	–	–	·	·
Cc1cccn2c(=O)c3cc(C(=O)NCc4ccco4)c(=N)n(CCc4ccccc4)c3nc12	·	-6.2	–	–	5.3	–	–
Cc1cccc2cc(CN(Cc3ccccc3)C(=O)N3CCOCC3)c3nnnn3c12	–	·	·	·	·	·	·
O=C(Nc1ccc2c(c1)OCO2)C1CCCN(S(=O)(=O)Cc2ccccc2)C1 (stereo not given)	–	-2.5	–	–	3.9	–	–
CCOc1ccccc1CNc1ccc(N2CCOCC2)c(C(=O)O)c1	·	–	–	–	–	·	·
C=CCOC(=O)C1=C(C)OC(N)=C(C#N)C1c1ccc2c(c1)OCO2 (stereo not given)	–	–	–	–	–	·	·
CCOC(=O)c1oc2ccc3c(c2c1C)C(=O)CC1(CCN(C(=O)OCC)CC1)O3	·	–	·	–	–	·	·
Cc1ccc(/C=c2\s/c(=C(/C#N)C(=O)N3CCCC3)n(Cc3ccco3)c2=O)s1	·	–	–	–	3	–	–
O=C(Nc1cccc(-c2cnc3ccccc3n2)c1)c1ccco1	–	–	–	–	4.3	?	–
CCOc1c(Br)ccc2c1sc1nc[nH]c(=O)c12	–	–	–	–	–	·	·
CC(=O)Nc1ccc(S(=O)(=O)n2nc(C)cc2C)cc1	·	–	–	–	–	·	·
Cc1ccc2c(c1)c1c(n2CC(O)Cn2c(C)nc3ccccc32)/C(=N\O)CCC1 (stereo not given)	100.0	–	–	–	–	·	·
CCCCOC(=O)Nc1ccc(C(=O)OC)cc1	–	–	–	–	–	·	·
CC(=O)N1CCN(c2ccc(NC(=O)c3ccc(C(C)(C)C)cc3)cc2)CC1	·	–	–	–	2.5	–	–
CCn1c(C)nc2cc(C(=O)OC(C(F)(F)C(F)F)C(F)(F)C(F)F)ccc21	–	-0.79	–	–	11	–	–
O=C(O)CSc1cccc2cccc(C(=O)O)c12	·	–	–	–	–	·	·
Cc1nc2ccccc2c2oc(C(=O)NCC3COc4ccccc4O3)cc12 (stereo not given)	·	–	-3.52	–	–	·	·
C=CCn1cnc2c(c1=O)c1nc3ccccc3nc1n2/N=C/c1cc(OC)c(OC)c(OC)c1	·	-2.2	–	–	11	-33	–
CCn1c(=O)n(CC(=O)NC2CCCC(C)C2C)c(=O)c2ccccc21 (stereo not given)	–	–	–	–	–	·	·
Cc1cc(C)nc(N2CCC(C(=O)Nc3ccc4c(c3)CCC4)CC2)n1	–	–	–	–	–	·	·
CCN(CC)C(=O)CSc1nnc([C@@H](N)Cc2ccccc2)o1	·	–	–	–	–	·	·
CC(=O)N1CC=C2C(C#N)=C(N)C(C#N)(C#N)[C@H](c3ccoc3)[C@H]2C1	·	–	·	–	–	·	·
Cc1nn(CC#N)c(=O)n1-c1cccc(F)c1	–	·	·	·	·	·	·
CC(C)CN(C#N)c1nc(N2CCOCC2)nc(N2CCOCC2)n1	–	–	·	–	–	·	·
SMILES	Htt clearance	M1 antagonist	D1 mod	WNV protease inh	M1 ag	M1 ag confirm	M4 agonist ctr
COc1ccccc1C(=O)NCCc1nc2ccccc2n1C	·	–	–	–	–	·	·
COCCNC(=O)c1c(N)n(CCC2=CCCCC2)c2nc3ccccc3nc12	·	–	–	–	6.2	–	–
CN1CCN(c2nc(-c3cccs3)cc(C(F)(F)F)n2)CC1	·	-18	·	–	3.1	?	?
Oc1cccc2ccc(Nc3ccccn3)nc12	·	–	-4.1	–	–	·	·
COc1ccc(-c2ccc(-c3noc(-c4ccccc4)n3)c(OC)n2)cc1	–	–	–	–	-2.9	–	–
COCCn1c(N)c(C(=O)OCc2ccccc2)c2nc3ccccc3nc21	–	–	–	–	–	·	·
Cc1cccc(NC(=O)c2cc(-c3ccco3)nc3ccccc23)n1	–	–	-3.7	–	–	·	·
COc1cc(NC(=O)c2cc3c(C)nc4ccccc4c3o2)cc(OC)c1OC	–	–	-4.6	–	3.5	–	–
COc1ccccc1N(CC(=O)NC1CCCC1)C(=O)CCC(=O)Nc1cc(C)on1	·	–	–	–	–	·	·
CCc1cc2c(NCCC(=O)O)ncnc2s1	–	–	–	–	11	–	–
CCCN1CC=C2C(C#N)=C(N)C(C#N)(C#N)C(c3cccc(OC)c3OC)C2C1 (stereo not given)	·	–	–	–	89	666	628
CCOc1cccc2cc(-c3csc(NC(=O)CCC(=O)N4CCN(C)CC4)n3)c(=O)oc12	·	–	–	–	–	·	·
COc1ccc2cc(Br)ccc2c1CC(=O)NC1CC(C)(C)NC(C)(C)C1	–	·	·	·	·	·	·
COC(=O)/C=c1/s/c(=C(/C#N)C(=O)N2CCCCC2)n(-c2ccccc2)c1=O	·	–	·	–	–	·	·
COc1ccc(OCC(O)Cn2c(=N)n(CCN3CCOCC3)c3ccccc32)cc1 (stereo not given)	·	–	–	–	7.5	–	–
CCN(CC)S(=O)(=O)c1ccc(/C(O)=C2/C(=O)C(=O)N(CCOC)C2c2ccccc2)cc1 (stereo not given)	·	–	–	–	33	–	–
CCOC(=O)c1c(C)[nH]c(C(=O)CN2C(=O)NC(CC)(c3ccccc3)C2=O)c1C (stereo not given)	–	–	–	–	4.7	–	–
O=C(Nc1ccccc1N1CCN(C(=O)c2ccc(Cl)cc2)CC1)c1cc2ccccc2o1	–	2.8	–	–	4.6	–	?
Cc1cc(C(=O)NC(C)c2ccncc2)cs1 (stereo not given)	–	–	–	–	–	·	·
O=C(CSc1nnc2ccccn12)NC(=O)NC1CCCCC1	–	–	-5.5	–	–	·	·
CSc1nc2c(c(C(F)(F)F)n1)CC(C)CC2 (stereo not given)	–	·	·	·	·	·	·
COc1cc(-n2c3nc4ccccc4nc3c3c(=O)n(Cc4ccco4)cnc32)cc(OC)c1OC	·	–	·	–	–	·	·
Cc1ccc(CNC(=O)c2cc3c(=O)n4ccccc4nc3n(Cc3ccco3)c2=N)cc1	·	–	·	–	4.8	198	–
Cn1c(=O)c2cc(S(=O)(=O)NCCC(=O)NCCc3ccc(Cl)cc3)ccc2n(C)c1=O	·	–	–	–	–	·	·
Cc1ccc(CNC(=O)c2cc3c(=O)n4ccccc4nc3n(CC3CCCO3)c2=N)cc1 (stereo not given)	·	–	·	–	5.2	–	–
